Data taken from the supplement of paper PMC10498489.
Screen size: about 2,300 compounds; about 330 (14%) showed activity. The list is a sample of the results. Unmarked numbers belong to inactive results.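 The calls were made as follows: active = median modified Z-score above 1.96; inactive = 1.96 or below.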

tested on: HepG2 Srxn1-GFP reporter cells (+30 nM CDDO-Me); assay: Srxn1-GFP intensity median modified Z-score relative to plate median; higher = stronger NRF2 / oxidative stress reporter activation, active = hit call of the paper; conditions: 10 µM; exposure time: 24h
Procedure, shortened: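 The modified Z-score of GFP intensity was computed per plate, and the median over replicates is reported. HepG2 Srxn1-GFP BAC reporter cells in three replicate plates were treated for 24 h with compound at 10 μM plus an NRF2 activator at 30 nM (≤0.1% DMSO). Per-cell cytoplasmic GFP came from confocal images, excluding those with under 100 cells, and scaling used 1.4826 × median absolute deviation.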

Row | SMILES | Srxn1-GFP intensity median modified Z-score
1 | NCCC[C@H](N)CC(=O)NC1CNC(=O)C([C@H]2C[C@H](O)NC(N)=N2)NC(=O)C(C=NC(N)=O)NC(=O)[C@H](CO)NC(=O)[C@H](CO)NC1=O (some centres not stated) [euspeclibcmpd994] | -0.33
2 | O=S(=O)(c1ccc(Cl)nc1)N(CC1CCCO1)C1CCSC1 (configuration not stated) | 1.21
3 | O=C(O)CCCCCCCCCCCCC1C=CCC1 (configuration not stated) [euspeclibcmpd1516] | 10.6 (active)
4 | CC(=O)OCC(=O)[C@@]12OC3(CCCC3)O[C@@H]1CC1C3CC=C4CC(=O)C=C[C@]4(C)[C@@]3(F)[C@@H](O)C[C@@]12C (some centres not stated) [euspeclibcmpd606] | -0.413
5 | CNC[C@@H](O)c1ccc(O)c(O)c1 [euspeclibcmpd110] | -0.782
6 | COC(=O)c1c(C)cc(OC(=O)c2c(C)cc(O)c(C=O)c2O)c(C)c1O [euspeclibcmpd1556] | 12.5 (active)
7 | CCCCCCCCCCCCC(C(=O)O)C(C)C(=O)O (stereo not drawn) [euspeclibcmpd1524] | 0.456
8 | COc1ccc(-c2oc3ccccc3c(=O)c2OC)cc1 [euspeclibcmpd1341] | 0.287
9 | COc1ccc(-c2ccc3cc(C(=O)O)ccc3c2)cc1C12CC3CC(CC(C3)C1)C2 [euspeclibcmpd491] | 3.08 (active)
10 | C=c1cc(O)c2c(O)c3c(O)c(=C)cc(O)c3c(O)c2c1O [euspeclibcmpd2077] | -0.258
11 | COc1cc(O)c2c(=O)cc(-c3ccc(O)cc3)oc2c1 [euspeclibcmpd2253] | 0.0845
12 | CC(=O)OCC(=O)[C@@]1(O)CCC2C3CC=C4CC(=O)C=CC4(C)C3[C@@H](O)C[C@@]21C (some centres not stated) [euspeclibcmpd242] | -0.458
13 | CCCCCN=C(N)NN=Cc1c[nH]c2ccc(OC)cc12 [euspeclibcmpd723] | -0.285
14 | Cc1nc(=N)c(C[n+]2csc(CCO)c2C)c[nH]1 [euspeclibcmpd454] | -0.15
15 | CC1C(=NO)C[C@@H]2C[C@H]1C2(C)C (some centres not stated) [euspeclibcmpd1398] | -0.67
16 | Cc1cc(O)c2c(c1)C(=O)c1cccc(O)c1C2=O [euspeclibcmpd1712] | 4.5 (active)
17 | CCN(C(=O)COC(=O)C1=NNC(=O)CC1)C1CCS(=O)(=O)C1 (configuration not stated) | 1.01
18 | CC(=O)NC(CCC(C)C)C(=O)O (configuration not stated) | 1.23
19 | CCCCC1=NC2(CCCC2)C(=O)N1Cc1ccc(-c2ccccc2-c2nn[nH]n2)cc1 [euspeclibcmpd676] | -0.243
20 | CC(=O)OCC(=O)[C@@]1(O)[C@H](OC(C)=O)CC2C3CC=C4CC(=O)C=C[C@]4(C)[C@@]3(F)[C@@H](O)C[C@@]21C (stereo partly drawn) [euspeclibcmpd1284] | -0.169
21 | CC(=O)Nc1cccc(O)c1 [euspeclibcmpd1259] | -0.0594
22 | O=C(Nc1ccc(Br)cc1Cl)c1cc(Cl)ccc1O | 0.489
23 | CC(C)=CCCC(C)[C@@H]1CC[C@]2(C)C3=C(CC[C@@]12C)C1(C)CC[C@H](O)C(C)(C)C1CC3 (some centres not stated) [euspeclibcmpd2235] | 2.85 (active)

Row | SMILES | Srxn1-GFP intensity median modified Z-score
24 | COc1cc(OC)c2c(c1Cl)OC1(C(=O)CC(=O)CC1C)C2=O (stereo not drawn) [euspeclibcmpd1388] | -0.00204
25 | O[C@@H]1[C@H](O)CO[C@H]1O [euspeclibcmpd1668] | -0.319
26 | Cn1cnc([N+](=O)[O-])c1Sc1ncnc2[nH]cnc12 [euspeclibcmpd29] | 2.86 (active)
27 | CCCC(C(N)=O)c1ccccc1 (configuration not stated) | 1.53
28 | O=C1c2cccc(O)c2C(=O)c2c(O)cccc21 [euspeclibcmpd3] | 19.4 (active)
29 | NC(C(=O)NC1C(=O)N2C(C(=O)O)=C(Cl)CSC12)c1ccccc1 (stereo not drawn) [euspeclibcmpd343] | -0.608
30 | COc1cc(C(=O)N2CCOCC2)cc(OC)c1OC [euspeclibcmpd666] | 0.129
31 | Cc1cnc(C(=O)O)c[n+]1[O-] [euspeclibcmpd1196] | -0.419
32 | N=c1[nH]cnc2c1ncn2C1C[C@H](O)[C@@H](CO)O1 (stereo partly drawn) [euspeclibcmpd2091] | -0.0836
33 | COc1ccc(O)cc1 [euspeclibcmpd4] | -0.253
34 | O=C1/C(=C/c2cccs2)CCC/C1=C\c1cccs1 [euspeclibcmpd465] | 36.6 (active)
35 | CSC1(CNC(=O)Nc2cnn(C)c2Cl)CC1 | 1.35
36 | CC(=O)OCC(=O)[C@@]1(O)CCC2C3CC=C4CC(=O)CC[C@]4(C)C3C(=O)C[C@@]21C (stereo partly drawn) [euspeclibcmpd74] | -0.793
37 | Cc1nc2n(c(=O)c1CCN1CCC(c3noc4cc(F)ccc34)CC1)CCCC2 [euspeclibcmpd909] | 0.484
38 | COC1=CC(=O)C=C(OC)C1=O [euspeclibcmpd2007] | 0.392
39 | COc1ccc(-c2coc3cc(O)ccc3c2=O)c(O)c1O [euspeclibcmpd1422] | -0.526
40 | CN=C(C[N+](=O)[O-])NCCSCc1csc(CN(C)C)n1 [euspeclibcmpd900] | -0.00145
41 | O=C(O)C=Cc1ccc(O)c(O)c1 [euspeclibcmpd1336] | -0.408
42 | CC=C(C(=CC)c1ccc(O)cc1)c1ccc(O)cc1 [euspeclibcmpd91] | 13.6 (active)
43 | O=c1cc(-c2ccccc2)oc2ccc(O)cc12 [euspeclibcmpd1505] | 0.447
44 | CC(=O)O[C@H]1C[C@@H](OC(C)=O)C(C)(C)C2C[C@@H](OC(C)=O)[C@@]3(C)C4=CC(=O)O[C@@H](c5ccoc5)[C@]4(C)CCC3[C@]21C (some centres not stated) [euspeclibcmpd1532] | 0.0053
45 | CCN(CC)CCNC(=O)c1cc(Br)c(N)cc1OC [euspeclibcmpd1122] | 0
46 | Nc1ccc(S(=O)(=O)N=c2cccc[nH]2)cc1 [euspeclibcmpd279] | -0.029

Row | SMILES | Srxn1-GFP intensity median modified Z-score
47 | Cc1ccc(-n2c(C)cc(C(=O)Cn3ncc(Cl)c(Cl)c3=O)c2C)cc1 | 29 (active)
48 | CC1CCC2(C(=O)O)CCC3(C)C(=CCC4C5(C)CC(O)C(O)C(C)(CO)C5CCC43C)C2C1C (configuration not stated) [euspeclibcmpd1959] | -0.237
49 | CCN(CC)CCNC(=O)COc1ccc(OC)cc1 [euspeclibcmpd2435] | -0.25
50 | Cc1ccc(-n2c(C)cc(C(=O)COC(=O)C3CC4C=CC3C4)c2C)cc1C (configuration not stated) | 0.589
51 | C=C1c2c(Cl)ccc(O)c2C(=O)C2C(=O)[C@]3(O)C(=O)C(C(N)=O)C(=O)C(N(C)C)[C@@H]3[C@@H](O)[C@H]12 (some centres not stated) [euspeclibcmpd381] | 0.0643
52 | COC1=CC(=O)C(C(=O)c2ccccc2)=CC1=O [euspeclibcmpd1986] | -0.559
53 | CON [euspeclibcmpd1358] | -0.128
54 | Oc1c(Cl)cc(Cl)c(Cl)c1Cc1c(O)c(Cl)cc(Cl)c1Cl [euspeclibcmpd146] | 44.1 (active)
55 | CC(C)(/N=N/C(C)(C)C(=N)N)C(=N)N [euspeclibcmpd1744] | -0.295
56 | O=C(/C=C/c1ccccc1)c1ccc(O)cc1 [euspeclibcmpd1718] | 12.6 (active)
57 | CC(C)=CCCC1(C)C=Cc2c(O)c3c(c(CC=C(C)C)c2O1)OC12C(=CC4CC1C(C)(C)OC2(C=CC(C)C(=O)O)C4=O)C3=O (configuration not stated) [euspeclibcmpd1425] | 127 (active)
58 | NC[C@H]1O[C@H](O[C@H]2C(O[C@@H]3O[C@H](CO)[C@@H](O)[C@H]3O)[C@@H](O)[C@H](N)C[C@@H]2N)[C@H](N)[C@@H](O)[C@@H]1O (stereo partly drawn) [euspeclibcmpd1069] | -0.384
59 | Cc1cc(=O)c(C(=O)NC(C(=O)NC2C(=O)N3C(C(=O)O)=C(CSc4nnnn4C)CSC23)c2ccc(O)cc2)c[nH]1 (configuration not stated) [euspeclibcmpd2006] | -0.441
60 | CCOC(=O)O[C@]1(C(=O)COC(=O)CC)CCC2C3CC=C4CC(=O)C=C[C@]4(C)C3[C@@H](O)C[C@@]21C (some centres not stated) [euspeclibcmpd1145] | -0.25
61 | CCC[C@@H]1CC(C(=O)N[C@H]([C@H]2O[C@H](SC)[C@H](O)[C@@H](O)[C@H]2O)[C@H](C)O)N(C)C1 (some centres not stated) [euspeclibcmpd172] | 0.221
62 | CCC(=O)OCC(=O)[C@@]1(OC(=O)CC)[C@@H](C)CC2C3CC=C4CC(=O)C=C[C@]4(C)C3(F)[C@@H](O)C[C@@]21C (some centres not stated) [euspeclibcmpd541] | -0.359
63 | CC(=O)O[C@H]1CC2CCC3C(CC[C@@]4(C)C3C[C@H]([N+]3(C)CCCCC3)[C@@H]4OC(C)=O)[C@@]2(C)C[C@@H]1N1CCCCC1 (some centres not stated) [euspeclibcmpd853] | -0.182
64 | CC(=O)N=c1[nH]cc([N+](=O)[O-])s1 [euspeclibcmpd793] | 0.152
65 | O=C(c1ccccc1)c1ccc(Cl)cc1O | 1.14
66 | O=C(/C=C/c1ccccc1)c1ccc(O)cc1 | 4.36 (active)
67 | CO[C@H]1C[C@H](O[C@@H]2C(C)C(=O)O[C@H](C)[C@H](C)[C@H](OC(C)=O)C(C)C(=O)[C@@]3(CO3)C[C@H](C)[C@H](OC3O[C@H](C)C[C@H](N(C)C)[C@H]3OC(C)=O)[C@H]2C)O[C@@H](C)[C@@H]1OC(C)=O (some centres not stated) [euspeclibcmpd623] | -0.159
